Reference: ChEMBL document CHEMBL2218924, “A broad activity screen in support of a chemogenomic map for kinase signalling research and drug discovery” (Biochem J, 2013)

What was measured:
[1] = molecular target: T1, Mitogen-activated protein kinase kinase kinase 7 (Homo sapiens) (UniProt O43318); settings: at 1 µM
T1 sequence (whole entry): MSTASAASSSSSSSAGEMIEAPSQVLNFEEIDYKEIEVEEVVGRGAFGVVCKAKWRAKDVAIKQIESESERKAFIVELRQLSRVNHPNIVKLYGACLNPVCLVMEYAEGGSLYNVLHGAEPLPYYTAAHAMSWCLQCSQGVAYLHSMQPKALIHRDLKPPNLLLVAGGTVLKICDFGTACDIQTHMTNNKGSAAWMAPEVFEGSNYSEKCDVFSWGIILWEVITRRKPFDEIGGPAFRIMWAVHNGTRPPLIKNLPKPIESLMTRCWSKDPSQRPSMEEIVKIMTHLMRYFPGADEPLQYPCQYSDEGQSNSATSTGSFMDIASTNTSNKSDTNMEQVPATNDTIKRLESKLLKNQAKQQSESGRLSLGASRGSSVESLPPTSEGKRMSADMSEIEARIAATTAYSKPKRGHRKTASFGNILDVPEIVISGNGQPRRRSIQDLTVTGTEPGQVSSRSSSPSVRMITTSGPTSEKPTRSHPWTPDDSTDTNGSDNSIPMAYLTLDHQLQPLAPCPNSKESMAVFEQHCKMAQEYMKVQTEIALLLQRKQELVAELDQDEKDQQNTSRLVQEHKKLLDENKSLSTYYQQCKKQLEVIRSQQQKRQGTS

[2] = molecular target: T1, Mitogen-activated protein kinase kinase kinase 7 (Homo sapiens); settings: at 10 µM
[3] = molecular target: T2, Serine/threonine-protein kinase TAO1 (Homo sapiens) (UniProt Q7L7X3); settings: at 1 µM
T2 sequence (whole entry): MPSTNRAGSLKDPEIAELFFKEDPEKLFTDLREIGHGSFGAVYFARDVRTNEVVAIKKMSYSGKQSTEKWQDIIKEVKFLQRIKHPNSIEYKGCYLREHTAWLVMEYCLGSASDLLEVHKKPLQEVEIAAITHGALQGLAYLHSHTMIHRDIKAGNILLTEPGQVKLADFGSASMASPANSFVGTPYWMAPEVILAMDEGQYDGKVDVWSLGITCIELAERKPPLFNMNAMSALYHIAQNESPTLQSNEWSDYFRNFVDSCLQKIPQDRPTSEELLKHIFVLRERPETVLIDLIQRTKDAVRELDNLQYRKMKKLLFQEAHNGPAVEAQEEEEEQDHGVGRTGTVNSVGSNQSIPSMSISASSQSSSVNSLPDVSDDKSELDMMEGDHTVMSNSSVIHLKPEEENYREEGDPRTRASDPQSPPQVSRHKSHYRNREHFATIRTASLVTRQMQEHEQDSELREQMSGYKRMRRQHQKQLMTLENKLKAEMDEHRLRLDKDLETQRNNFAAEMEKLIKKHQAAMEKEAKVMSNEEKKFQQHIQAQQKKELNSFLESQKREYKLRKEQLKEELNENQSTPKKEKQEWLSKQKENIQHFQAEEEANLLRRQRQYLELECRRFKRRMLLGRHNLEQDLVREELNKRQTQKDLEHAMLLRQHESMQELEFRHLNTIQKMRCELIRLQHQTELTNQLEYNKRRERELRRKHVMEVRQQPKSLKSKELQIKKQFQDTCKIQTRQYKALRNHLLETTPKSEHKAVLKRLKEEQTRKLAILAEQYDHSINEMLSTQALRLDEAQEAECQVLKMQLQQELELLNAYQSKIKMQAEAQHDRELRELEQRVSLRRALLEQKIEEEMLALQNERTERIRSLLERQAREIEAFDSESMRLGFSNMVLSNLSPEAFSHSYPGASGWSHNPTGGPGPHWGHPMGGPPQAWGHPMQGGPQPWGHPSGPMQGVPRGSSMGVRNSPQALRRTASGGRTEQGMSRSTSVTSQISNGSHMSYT

[4] = molecular target: T2, Serine/threonine-protein kinase TAO1 (Homo sapiens); settings: at 10 µM
[5] = molecular target: T3, Serine/threonine-protein kinase TAO3 (Homo sapiens) (UniProt Q9H2K8); settings: at 1 µM
T3 sequence (whole entry): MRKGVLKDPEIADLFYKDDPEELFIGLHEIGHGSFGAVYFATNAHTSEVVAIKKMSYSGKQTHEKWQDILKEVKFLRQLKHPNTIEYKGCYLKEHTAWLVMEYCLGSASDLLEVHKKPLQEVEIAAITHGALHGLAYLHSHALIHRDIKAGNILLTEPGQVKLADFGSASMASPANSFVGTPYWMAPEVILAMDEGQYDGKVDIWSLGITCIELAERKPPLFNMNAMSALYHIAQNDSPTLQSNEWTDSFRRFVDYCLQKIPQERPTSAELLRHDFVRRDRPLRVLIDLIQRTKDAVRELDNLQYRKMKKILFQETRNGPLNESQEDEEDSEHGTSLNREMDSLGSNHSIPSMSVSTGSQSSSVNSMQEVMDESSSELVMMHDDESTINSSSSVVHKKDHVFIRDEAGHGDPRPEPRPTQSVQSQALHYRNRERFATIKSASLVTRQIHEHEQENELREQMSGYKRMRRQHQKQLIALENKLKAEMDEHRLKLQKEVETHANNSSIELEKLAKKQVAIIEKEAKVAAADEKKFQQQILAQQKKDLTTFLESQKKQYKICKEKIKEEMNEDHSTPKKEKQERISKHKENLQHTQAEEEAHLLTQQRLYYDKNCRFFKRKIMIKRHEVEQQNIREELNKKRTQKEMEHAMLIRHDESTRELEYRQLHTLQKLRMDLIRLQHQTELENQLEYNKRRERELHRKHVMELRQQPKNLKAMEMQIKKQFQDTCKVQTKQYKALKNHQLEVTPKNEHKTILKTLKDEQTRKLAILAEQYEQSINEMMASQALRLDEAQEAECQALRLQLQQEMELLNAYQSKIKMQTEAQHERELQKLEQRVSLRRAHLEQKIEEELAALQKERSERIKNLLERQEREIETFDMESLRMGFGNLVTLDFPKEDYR

[6] = molecular target: T3, Serine/threonine-protein kinase TAO3 (Homo sapiens); settings: at 10 µM
[7] = molecular target: T4, Serine/threonine-protein kinase TBK1 (Homo sapiens) (UniProt Q9UHD2); settings: at 1 µM
T4 sequence (whole entry): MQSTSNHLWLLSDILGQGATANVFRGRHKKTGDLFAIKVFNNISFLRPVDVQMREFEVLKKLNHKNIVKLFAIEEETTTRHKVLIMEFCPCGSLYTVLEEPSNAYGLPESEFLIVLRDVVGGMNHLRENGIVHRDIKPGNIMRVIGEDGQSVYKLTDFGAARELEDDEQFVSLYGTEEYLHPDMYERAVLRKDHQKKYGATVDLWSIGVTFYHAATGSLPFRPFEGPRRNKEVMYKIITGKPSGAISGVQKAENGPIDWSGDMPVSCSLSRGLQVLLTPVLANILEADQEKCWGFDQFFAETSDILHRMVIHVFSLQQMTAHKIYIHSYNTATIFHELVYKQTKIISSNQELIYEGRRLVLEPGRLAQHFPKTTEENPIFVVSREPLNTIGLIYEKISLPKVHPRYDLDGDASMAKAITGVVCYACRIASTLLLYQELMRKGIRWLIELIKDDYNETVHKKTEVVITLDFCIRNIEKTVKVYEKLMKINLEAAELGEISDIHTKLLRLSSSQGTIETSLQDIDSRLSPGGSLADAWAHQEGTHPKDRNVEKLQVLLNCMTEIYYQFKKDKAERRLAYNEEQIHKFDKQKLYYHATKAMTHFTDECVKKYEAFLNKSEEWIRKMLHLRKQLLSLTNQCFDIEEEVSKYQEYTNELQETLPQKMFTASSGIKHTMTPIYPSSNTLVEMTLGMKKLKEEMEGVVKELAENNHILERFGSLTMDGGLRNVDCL

[8] = molecular target: T4, Serine/threonine-protein kinase TBK1 (Homo sapiens); settings: at 10 µM
[9] = molecular target: T5, Inhibitor of nuclear factor kappa-B kinase subunit alpha (Homo sapiens) (UniProt O15111); settings: at 1 µM
T5 sequence (whole entry): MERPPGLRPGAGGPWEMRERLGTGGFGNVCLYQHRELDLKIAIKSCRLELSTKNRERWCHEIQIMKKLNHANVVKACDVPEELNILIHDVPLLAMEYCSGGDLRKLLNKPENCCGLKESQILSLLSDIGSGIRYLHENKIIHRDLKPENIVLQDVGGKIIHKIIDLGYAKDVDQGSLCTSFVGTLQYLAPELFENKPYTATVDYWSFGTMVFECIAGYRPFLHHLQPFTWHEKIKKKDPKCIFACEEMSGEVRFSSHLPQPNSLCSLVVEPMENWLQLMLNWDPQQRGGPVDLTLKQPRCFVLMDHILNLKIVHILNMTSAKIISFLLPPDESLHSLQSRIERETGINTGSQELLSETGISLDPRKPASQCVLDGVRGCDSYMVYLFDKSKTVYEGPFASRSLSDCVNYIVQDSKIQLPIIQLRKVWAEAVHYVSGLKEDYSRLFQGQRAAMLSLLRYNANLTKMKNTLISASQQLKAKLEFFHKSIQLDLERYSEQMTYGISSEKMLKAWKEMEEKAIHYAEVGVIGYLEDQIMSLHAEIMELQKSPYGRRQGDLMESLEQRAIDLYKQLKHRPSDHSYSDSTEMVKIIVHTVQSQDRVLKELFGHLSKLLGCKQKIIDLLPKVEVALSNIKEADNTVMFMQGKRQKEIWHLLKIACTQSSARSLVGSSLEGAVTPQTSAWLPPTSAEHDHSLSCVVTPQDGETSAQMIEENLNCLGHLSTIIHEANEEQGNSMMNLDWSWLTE

[10] = molecular target: T5, Inhibitor of nuclear factor kappa-B kinase subunit alpha (Homo sapiens); settings: at 10 µM
[11] = molecular target: T6, Inhibitor of nuclear factor kappa-B kinase subunit beta (Homo sapiens) (UniProt O14920); settings: at 10 µM
T6 sequence (whole entry): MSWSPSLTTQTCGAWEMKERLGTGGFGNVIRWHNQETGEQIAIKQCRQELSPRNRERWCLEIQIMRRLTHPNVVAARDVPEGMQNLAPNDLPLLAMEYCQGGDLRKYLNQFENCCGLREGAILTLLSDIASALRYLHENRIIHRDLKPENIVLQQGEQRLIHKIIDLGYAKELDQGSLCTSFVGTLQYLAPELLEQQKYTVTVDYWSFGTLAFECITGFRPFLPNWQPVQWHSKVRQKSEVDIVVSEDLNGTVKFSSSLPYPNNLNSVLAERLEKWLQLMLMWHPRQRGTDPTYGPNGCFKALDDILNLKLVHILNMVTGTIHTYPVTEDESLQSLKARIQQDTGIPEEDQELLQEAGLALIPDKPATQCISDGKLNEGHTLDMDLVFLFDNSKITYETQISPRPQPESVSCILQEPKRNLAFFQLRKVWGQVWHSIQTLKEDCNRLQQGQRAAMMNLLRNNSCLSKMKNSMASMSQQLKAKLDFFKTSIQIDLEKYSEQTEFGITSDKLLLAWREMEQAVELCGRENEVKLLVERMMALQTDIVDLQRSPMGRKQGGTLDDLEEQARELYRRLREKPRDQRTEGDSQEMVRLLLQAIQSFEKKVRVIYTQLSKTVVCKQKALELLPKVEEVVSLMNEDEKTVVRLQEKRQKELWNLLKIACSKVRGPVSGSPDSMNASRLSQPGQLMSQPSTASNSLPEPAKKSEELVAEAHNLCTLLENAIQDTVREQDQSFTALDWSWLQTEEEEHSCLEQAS

[12] = molecular target: Tyrosine-protein kinase SYK (Homo sapiens) (UniProt P43405); settings: at 10 µM
[13] = molecular target: T7, TGF-beta receptor type-1 (Homo sapiens) (UniProt P36897); settings: at 1 µM
T7 sequence (whole entry): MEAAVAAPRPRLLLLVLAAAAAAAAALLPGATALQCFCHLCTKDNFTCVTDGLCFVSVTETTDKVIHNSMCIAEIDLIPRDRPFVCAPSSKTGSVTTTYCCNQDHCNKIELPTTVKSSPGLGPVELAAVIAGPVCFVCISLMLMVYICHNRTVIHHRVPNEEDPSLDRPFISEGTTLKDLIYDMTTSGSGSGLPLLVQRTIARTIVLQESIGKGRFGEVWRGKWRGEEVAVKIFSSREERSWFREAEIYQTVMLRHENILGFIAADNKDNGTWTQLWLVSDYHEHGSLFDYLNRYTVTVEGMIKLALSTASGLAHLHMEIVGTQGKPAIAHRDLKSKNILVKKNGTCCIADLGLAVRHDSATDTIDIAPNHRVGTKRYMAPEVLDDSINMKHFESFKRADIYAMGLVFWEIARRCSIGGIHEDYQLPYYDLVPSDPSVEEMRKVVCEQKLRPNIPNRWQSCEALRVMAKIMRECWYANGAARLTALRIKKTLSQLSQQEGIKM

[14] = molecular target: T6, Inhibitor of nuclear factor kappa-B kinase subunit beta (Homo sapiens); settings: at 1 µM

SMILES | residual activity [1] [%] | residual activity [2] [%] | residual activity [3] [%] | residual activity [4] [%] | residual activity [5] [%] | residual activity [6] [%] | residual activity [7] [%] | residual activity [8] [%] | residual activity [9] [%] | residual activity [10] [%] | residual activity [11] [%] | residual activity [12] [%] | residual activity [13] [%] | residual activity [14] [%]
CC(C)(C)c1nc2c3ccc(F)cc3c3c(=O)[nH]ccc3c2[nH]1 | 44 | 62 | 56 | 24 | 68 | 73 | 15 | 3 | 52 | 32 | 27 | – | – | –
N#C/C(=C\c1ccc(O)c(O)c1)C(=O)NCc1ccccc1 | – | – | – | – | – | – | 82 | 65 | 104 | 89 | – | 71 | 81 | –
O=S(=O)(NCCNC/C=C/c1ccc(Br)cc1)c1cccc2cnccc12 | – | – | – | 59 | – | 61 | – | 66 | – | – | 100 | – | – | 126
